For experiment [1], the target named is Rap guanine nucleotide exchange factor 3 (Homo sapiens) (UniProt O95398). The experiment in a line: Confirmatory qHTS for antagonist of cAMP-regulated guanine nucleotide exchange factor 3 (EPAC1) (AID 1645880).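 For activity, negative = inhibition: plate controls were DMSO only for no effect and full effect of the ATA control for full effect.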 Note: nearly all actives have a fitted effect of over 55% in size. Note: potency is the fitted concentration of half-maximal effect. Conditions: EPAC1 Rap1B-BODIPY-GDP exchange, fluorescence; activity, negative = inhibition: at 115 µM (top of the series). The method, boiled down:
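Released BODIPY-GDP fluoresces less than Rap1-bound BODIPY-GDP; the signal is followed at 480/540 nm at 5-min intervals over 30 min, after 5 min at room temperature. Reactions contain 100 nM EPAC1, 250 nM RAP1B-BODIPY-GDP and 50 uM GDP; results are normalized to ATA and DMSO.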
(In qHTS, concentration-response curves come from the screen itself.)

The target of experiment [2] is Rap guanine nucleotide exchange factor 4 (Homo sapiens) (UniProt Q8WZA2). The experiment in a line: Confirmatory qHTS for agonist of cAMP-regulated guanine nucleotide exchange factor 4 (EPAC2) (AID 1645884). For activation: % is set by controls: 0 for no effect and ±100 for the full control effect.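 Note: nucleotide exchange releases bodipy-GDP from Rap1 and this lowers its fluorescence; nearly all actives have a fitted effect of over 65% in size.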 Note: potency is the fitted concentration of half-maximal effect.
Chain of Rap guanine nucleotide exchange factor 4 (Homo sapiens) (Q8WZA2 whole entry, looked up): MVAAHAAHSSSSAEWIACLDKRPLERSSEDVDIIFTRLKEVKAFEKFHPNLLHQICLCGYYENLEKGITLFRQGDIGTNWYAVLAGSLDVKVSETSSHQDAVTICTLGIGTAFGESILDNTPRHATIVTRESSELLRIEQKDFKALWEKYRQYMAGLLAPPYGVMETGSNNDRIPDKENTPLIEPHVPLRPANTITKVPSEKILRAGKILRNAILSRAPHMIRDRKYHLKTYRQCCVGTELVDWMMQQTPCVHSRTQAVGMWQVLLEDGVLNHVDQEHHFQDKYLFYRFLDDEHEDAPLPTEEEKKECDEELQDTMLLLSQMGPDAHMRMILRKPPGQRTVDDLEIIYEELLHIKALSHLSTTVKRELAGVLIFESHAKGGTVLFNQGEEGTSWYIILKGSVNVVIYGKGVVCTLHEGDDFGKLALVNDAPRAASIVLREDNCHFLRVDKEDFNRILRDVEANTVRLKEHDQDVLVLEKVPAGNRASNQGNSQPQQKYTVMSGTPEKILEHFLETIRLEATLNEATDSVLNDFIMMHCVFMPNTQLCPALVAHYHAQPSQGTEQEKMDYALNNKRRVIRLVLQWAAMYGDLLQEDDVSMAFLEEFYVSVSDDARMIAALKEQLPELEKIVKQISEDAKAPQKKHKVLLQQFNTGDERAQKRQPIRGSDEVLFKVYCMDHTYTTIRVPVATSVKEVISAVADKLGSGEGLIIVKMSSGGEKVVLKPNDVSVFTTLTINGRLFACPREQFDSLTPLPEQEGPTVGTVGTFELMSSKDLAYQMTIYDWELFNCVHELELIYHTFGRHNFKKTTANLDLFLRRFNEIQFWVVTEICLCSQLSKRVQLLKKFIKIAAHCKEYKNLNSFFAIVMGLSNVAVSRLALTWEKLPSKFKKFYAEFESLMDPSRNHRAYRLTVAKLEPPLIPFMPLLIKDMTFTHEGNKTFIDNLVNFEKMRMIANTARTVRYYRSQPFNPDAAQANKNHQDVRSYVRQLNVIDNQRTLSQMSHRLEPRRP
For experiment [3] the target is unchanged. Kind of experiment: Confirmatory qHTS for antagonist of cAMP-regulated guanine nucleotide exchange factor 4 (EPAC2) (AID 1645885). For activity change, negative = inhibition: % is set by controls: 0 for no effect and ±100 for the full control effect. Note: nearly all actives have a fitted effect of over 25% in size. Note: potency is the fitted concentration of half-maximal effect.
In experiment [4] the target is Rap guanine nucleotide exchange factor 3 (Homo sapiens) (UniProt O95398). Kind of experiment: Counterscreen qHTS for antagonist of cAMP-regulated guanine nucleotide exchange factor 3 (EPAC1) (AID 1645888). Note: % of control where 0% means no effect. Put shortly: (§1)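 Measured: fluorescence of BODIPY-GDP bound to Rap1B, which falls as exchange proceeds. Conditions include 50 uM competing GDP, 5 and 30 min reads, and a later cAMP challenge for antagonist detection.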
Chain of Rap guanine nucleotide exchange factor 3 (Homo sapiens) (O95398 whole entry, looked up): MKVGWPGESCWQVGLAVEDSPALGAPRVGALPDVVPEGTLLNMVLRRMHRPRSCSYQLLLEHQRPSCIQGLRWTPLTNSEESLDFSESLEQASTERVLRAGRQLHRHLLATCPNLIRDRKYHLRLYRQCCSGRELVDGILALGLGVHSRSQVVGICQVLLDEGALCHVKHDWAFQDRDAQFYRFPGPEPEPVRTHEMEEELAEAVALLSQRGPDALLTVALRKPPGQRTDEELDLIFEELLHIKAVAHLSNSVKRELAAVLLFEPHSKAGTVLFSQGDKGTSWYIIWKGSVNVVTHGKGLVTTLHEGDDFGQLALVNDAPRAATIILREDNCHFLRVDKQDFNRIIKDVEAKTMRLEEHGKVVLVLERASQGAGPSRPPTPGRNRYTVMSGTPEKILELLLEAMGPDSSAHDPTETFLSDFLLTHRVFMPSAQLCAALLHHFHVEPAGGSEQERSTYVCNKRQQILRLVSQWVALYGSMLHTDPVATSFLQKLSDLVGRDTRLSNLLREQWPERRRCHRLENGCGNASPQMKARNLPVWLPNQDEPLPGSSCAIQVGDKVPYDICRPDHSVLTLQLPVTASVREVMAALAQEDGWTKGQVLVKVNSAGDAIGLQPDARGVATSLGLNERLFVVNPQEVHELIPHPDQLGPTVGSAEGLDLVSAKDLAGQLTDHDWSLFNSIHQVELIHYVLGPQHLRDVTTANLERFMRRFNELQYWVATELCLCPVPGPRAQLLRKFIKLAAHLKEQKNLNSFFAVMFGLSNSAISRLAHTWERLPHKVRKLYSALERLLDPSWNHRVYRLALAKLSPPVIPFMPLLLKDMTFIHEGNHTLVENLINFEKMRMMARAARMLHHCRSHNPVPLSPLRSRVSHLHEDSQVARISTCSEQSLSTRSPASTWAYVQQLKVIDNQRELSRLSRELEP
Background: The purpose of a counterscreen is to sort out artefacts and off-target activity.

The target is the same in experiment [5]. Kind of experiment: Counterscreen qHTS for agonist of cAMP-regulated guanine nucleotide exchange factor 3 (EPAC1) (AID 1645889). For activation: % of control where 0% means no effect. Note: nearly all actives have a fitted effect of over 40% in size. Note: potency is the fitted concentration of half-maximal effect. Put shortly:
as §1

The target in experiment [6] is Tumor susceptibility gene 101 protein (Homo sapiens) (UniProt Q99816). Kind of experiment: qHTS Assay for Iinhibitors of HIV-1 Budding by Blocking the Interaction of PTAP/TSG101: Hit Validation (AID 651600). For activity change, negative = inhibition: % is set by controls: 0 for no effect and ±100 for the full control effect. Note: nearly all actives have a fitted effect of over 70% in size. Note: potency is the fitted concentration of half-maximal effect. Put shortly: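 FITC-PTAP peptide (50 nM final) binding to Tsg101 binding domain (10 uM final) was measured by polarization after 20 min at r.t. with compounds, in 10 mM HEPES pH 7.5 buffer with 0.15 M NaCl and 0.01% Tween 20.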
Chain of Tumor susceptibility gene 101 protein (Homo sapiens) (Q99816 whole entry, looked up, the tested form may be a part): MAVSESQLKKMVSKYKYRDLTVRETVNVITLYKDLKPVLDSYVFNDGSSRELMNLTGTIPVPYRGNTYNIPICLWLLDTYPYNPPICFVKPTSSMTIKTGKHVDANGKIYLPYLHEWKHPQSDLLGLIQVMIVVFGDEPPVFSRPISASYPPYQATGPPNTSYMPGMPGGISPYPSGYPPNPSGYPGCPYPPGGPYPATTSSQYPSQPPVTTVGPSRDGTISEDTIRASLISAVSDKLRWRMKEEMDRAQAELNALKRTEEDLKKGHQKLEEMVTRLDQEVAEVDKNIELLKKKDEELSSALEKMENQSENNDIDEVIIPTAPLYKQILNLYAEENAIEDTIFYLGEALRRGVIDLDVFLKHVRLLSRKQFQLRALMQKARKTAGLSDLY

Experiment [7] can be described thus: Counterscreen for APE1 Inhibitors: Fluorescent Dye Displacement Assay (AID 2564).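 Note: loss of thiazole orange fluorescence as the dye is displaced from duplex DNA; 0% = ThO with dsDNA and no compound and -100% = ThO without dsDNA.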 The method, boiled down:
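Signal: ThO fluorescence (ex 480 nm/em 540 nm) on binding 50 nM dsDNA; displacement by test compound reduces it. Conditions: 250 nM dye, 50 mM Tris-HCl pH7.5, 2 mM MgCl2, 50mM NaCl, 0.01% Tween-20.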

Experiment [8] has as its target Endonuclease 4 (Escherichia coli (strain K12)) (UniProt P0A6C1). Kind of experiment: Counterscreen for APE1 Inhibitors: qHTS Assay for Inhibitors of Endonuclease IV (AID 2565).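 Note: plate controls were uninhibited enzyme wells for no effect and no enzyme buffer wells for full effect.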 Put shortly: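 Measured as reaction progress, the fluorescence gain between first and third kinetic reads after adding 50 nM TAMRA/BHQ-2 THF duplex to 2 nM enzyme preincubated 15 min with compound; 2 mM MgCl2, pH 7.5.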

Experiment [9] addresses DNA repair nuclease/redox regulator APEX1 (Homo sapiens) (UniProt P27695). Kind of experiment: Confirmation qHTS Assay for Inhibitors of the Human Apurinic/apyrimidinic Endonuclease 1 (APE1) (AID 2572). Note: potency is the fitted concentration of half-maximal effect; nearly all actives have a fitted effect of over 30% in size. Conditions: purified APE1, fluorogenic abasic-site DNA cleavage. Put shortly: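 APE1 endonuclease activity was assessed as fluorescence released when the enzyme nicked a quenched abasic-site duplex (50 nM final). Compounds were preincubated with enzyme 15 min at room temperature before substrate addition.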

Experiment [10] has the same target. Kind of experiment: qHTS FP-Based Assay for Inhibitors of the Human Apurinic/apyrimidinic Endonuclease 1 (APE1) (AID 2573). Note: % is set by controls: 0 for no effect and ±100 for the full control effect.

Records with an inconclusive call do not appear. A number with no mark means an inactive call. This is one part of the list. Activity calls are given as the source filed them. Calls come from the whole dose curve; as a rule, active = well fitted curve in the direction sought with a large enough effect; inconclusive = small, poorly fitted or top-dose-only effect, or another doubt; inactive = no such curve, though single readings can be large; an effect the other way counts as inactive or inconclusive.

This note sets out measurements from PubChem BioAssay (NCATS).

Chain of DNA repair nuclease/redox regulator APEX1 (Homo sapiens) (P27695 whole entry, looked up): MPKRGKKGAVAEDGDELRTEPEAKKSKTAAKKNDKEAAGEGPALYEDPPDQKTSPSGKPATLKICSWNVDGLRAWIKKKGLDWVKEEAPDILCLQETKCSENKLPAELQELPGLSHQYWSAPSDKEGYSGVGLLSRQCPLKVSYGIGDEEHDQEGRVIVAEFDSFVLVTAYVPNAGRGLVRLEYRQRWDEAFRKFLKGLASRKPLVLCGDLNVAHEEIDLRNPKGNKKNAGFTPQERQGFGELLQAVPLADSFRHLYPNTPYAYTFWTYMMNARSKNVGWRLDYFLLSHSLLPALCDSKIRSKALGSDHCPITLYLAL

`Cn1cc(/C=C2\SC(=S)N(NC(=O)c3ccccc3Cl)C2=O)c2ccccc21`: the Potency entry in experiment [1], in experiment [3] and in experiment [4] was “inactive” each time. For the same compound, the Potency in experiment [2] was 100 µM (active); in experiment [5] it was 63.1 µM (active).

Regarding `COc1ccc(CN(C(=O)c2cccs2)c2ccccc2)cc1`, the Potency result in experiment [1] and in experiment [3] was “inactive” in each case. The activation is 16.8% [at 17.1 µM, percent relative to cAMP agonist control] in experiment [2] and 12% [at 30.8 µM] in experiment [5]. For the same compound, the activity change, negative = inhibition in experiment [4] was -5.93% [at 30.8 µM].

In the case of `CC(=O)Nc1sc2c(c1-c1nc3ccccc3s1)CN(C(C)C)CC2`, the Potency result in [1] and in experiment [3] was “inactive” each time. For the same compound, in experiment [2], the activation is 18.6% [at 17.1 µM, percent relative to cAMP agonist control]. In addition, in experiment [4], the activity change, negative = inhibition is 28.4% [at 30.8 µM]. In experiment [5], the Potency was 10 µM (active).

Take `Cc1nn(C)c(C)c1N1C(=O)c2cccc3c(N)ccc(c23)C1=O`: the Potency in experiment [6] is 2.59 µM (active); in experiment [2] it was 5.01 µM (active); in experiment [5], 11.2 µM (active). For the same compound, the Potency result in experiment [1] and in [3] was “inactive” in each case. In experiment [4], the activity change, negative = inhibition was 353% [at 30.8 µM].

As to `O=C(NCc1ccc(F)cc1)c1cccc2c1C(=O)c1ccc(N3CCC(Cc4ccccc4)CC3)cc1S2(=O)=O`, the Potency in experiment [6] was 10.3 µM (active). Further, the Potency result in experiment [1] and in experiment [3] was “inactive” each time. The activation in [2] is 30% [at 17.1 µM, percent relative to cAMP agonist control]. Also, the activity change, negative = inhibition in experiment [4] was 83.7% [at 30.8 µM].

As for `COCCN1C(=O)/C(=C/c2ccc(N3CCCC3)cc2)SC1=S`, the Potency entry in [1] and in experiment [4] was “inactive” throughout. In [2], the Potency was 112 µM (active).

As to `COc1cccc2c1C(=O)c1c(O)c3c(c(O)c1C2=O)CC(O)(C(C)=O)CC3OC1CC(N(C)C)C(O)C(C)O1` (centres undefined), the Potency in [6] is 9.19 µM (active). Further, the Potency entry in experiment [1] and in [3] was “inactive” each time. Besides, the activation in [2] is 10.6% [at 17.1 µM, percent relative to cAMP agonist control]. Besides, in experiment [4], the activity change, negative = inhibition was 80.1% [at 30.8 µM].

As for `COc1ccc2noc3c2c1C(=O)c1ccccc1-3`, the Potency entry in experiment [1] and in [3] was “inactive” in each case. Also, the values for the Potency in experiment [2] and in experiment [5] were 112 µM (active) and 20 µM (active), respectively.

For the compound `O=S1(=O)C=C(Oc2ccc3ccccc3c2)c2ccccc21`, the Potency entry in experiment [1] is “inactive”. For the same compound, the activation in experiment [2] was -2.76% [at 17.1 µM, percent relative to cAMP agonist control]. Besides, in experiment [4], the activity change, negative = inhibition was 21.2% [at 30.8 µM].

Consider `O=c1c(/C=C(\O)c2ccc(F)cc2)nc2ccccc2n1-c1ccccc1`, for which the Potency entry in [6], in [1], in [3] and in experiment [4] was “inactive” each time. The Potency in [2] is 100 µM (active).

As to `Brc1ccccc1Cn1c(-c2cncs2)nc2ccccc21`, the Potency result in [1], in [2] and in experiment [4] was “inactive” each time.

Regarding `Cc1cc(/C=C2\SC(=S)N(C)C2=O)c(C)n1-c1ccccc1O`, the Potency result in experiment [1] and in experiment [3] was “inactive” in each case. Also, the results for the Potency in experiment [2] and in [5] were 100 µM (active) and 89.1 µM (active), respectively.

For `Cc1ccc(/C=C/C(=O)c2ccc(N3CCOCC3)cc2)s1`, the Potency result in experiment [1] and in [4] was “inactive” each time. The Potency in [2] is 100 µM (active).

In the case of `CCCn1c(O)c(N=Nc2ccc3ccccc3n2)c2ccccc21`, the Potency result in experiment [6], in experiment [1] and in experiment [4] was “inactive” each time. The Potency was 100 µM (active) in experiment [2] and 21.3 µM (active) in experiment [3].

As for `Nc1ccc2c3c(cccc13)C(=O)N(c1ccccc1)C2=O`, the Potency in experiment [6] was 3.66 µM (active); in experiment [2] it was 100 µM (active). Besides, the Potency entry in experiment [1] and in experiment [3] was “inactive” throughout.

Turning to `N#Cc1c(-c2cccs2)nc(SCC(=O)c2ccc(Br)cc2)[nH]c1=O`, the compound was classed as inactive in experiment [7], in experiment [8] and in experiment [10]. In addition, the Potency was 15.8 µM (active) in experiment [9] and 22.4 µM (active) in experiment [1]. The activation in [2] is 8.4% [at 17.1 µM, percent relative to cAMP agonist control]. For the same compound, the Potency result in experiment [3] was “inactive”.

In the case of `Oc1ccc2nnc3c(Br)cnn3c2c1`, the Potency in [6] was 16.3 µM (active); in experiment [2] it was 112 µM (active). The Potency result in experiment [1], in experiment [3] and in experiment [4] was “inactive” throughout.

With `CC(C)CC(=NNC(=O)c1ccncc1)c1cc(Cl)ccc1O`, the Potency result in experiment [1] and in [4] was “inactive” throughout. For the same compound, the Potency in experiment [2] is 100 µM (active).

In the case of `COC(=O)CCc1nc2cc(Cl)ccc2n(Cc2ccccc2)c1=O`, the Potency result in experiment [1], in experiment [2] and in experiment [4] was “inactive” each time.

Regarding `CCN(CC)c1ccc(/C=C(\C#N)C(=O)c2ccc(Br)cc2)cc1`, the Potency entry in experiment [6], in experiment [1], in [3] and in experiment [4] was “inactive” each time. For the same compound, in [2], the Potency is 112 µM (active).

As to `CSc1ncccc1C(=O)OCc1c(F)cccc1Cl`, the Potency entry in [1], in [2] and in [4] was “inactive” in each case.

Take `COc1ccccc1NC(=O)c1sc2nc(Cc3ccccc3)cc(C(F)(F)F)c2c1N`: the Potency in experiment [6] was 13 µM (active). The Potency result in experiment [1] and in [3] was “inactive” each time. In addition, the activation in experiment [2] is -0.606% [at 17.1 µM, percent relative to cAMP agonist control]. The activity change, negative = inhibition in experiment [4] was -9.81% [at 30.8 µM].

`COc1ccc(/C=C2\C(=O)NC(=O)c3ccccc32)cc1OC`: the Potency result in [1], in [2] and in [4] was “inactive” throughout.

Take `COc1ccc(C(C#N)=Cc2ccccc2OC)cc1`: the Potency result in [1] was “inactive”. The activation in experiment [2] is -1.43% [at 17.1 µM, percent relative to cAMP agonist control]. The activity change, negative = inhibition in experiment [4] was -8.61% [at 30.8 µM].

`COCc1c(C(=O)N2CCc3ccccc32)oc2ccccc12`: the Potency entry in experiment [1] and in [4] was “inactive” in each case. In addition, the Potency in [2] was 112 µM (active).

Regarding `Cc1ccc(OCc2nc3ccccc3n2CC(C)C)cc1`, the Potency result in experiment [1], in [2], in experiment [3] and in [5] was “inactive” each time.
